The supplement of paper PMC12282887
± gives the standard deviation of the averaged measurements.

How the values were obtained:
Experiment in all cases: promoter activity interaction Z-score (Lux/OD deviation from empty-vector control); higher = stronger promoter induction by the compound
[1] = tested on: E. coli BW25113 ompFp lux reporter
How it was run: (§1)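 OD600 and luminescence of E. coli BW25113 reporter cultures (40 µl LB Lennox, 384-well plates, 37°C) were measured every 30 min for 12 h. Integration ran over 0–8 h for wild type or 1–9 h for deletion strains, and wells with growth below 10% of the median were dropped. The score is the Z-transformed residual of growth-normalised luminescence fitted against a control.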

[2] = tested on: E. coli BW25113 robp lux reporter
How it was run: as §1

[3] = tested on: E. coli BW25113 soxSp lux reporter
How it was run: as §1

[4] = tested on: E. coli BW25113 tolCp lux reporter
How it was run: as §1

[5] = 128.4 µg/ml, genetic background: wild type
[6] = 128.4 µg/ml, genetic background: ΔmarA
[7] = 128.4 µg/ml, genetic background: Δrob
[8] = 128.4 µg/ml, genetic background: ΔsoxS
[9] = 256.8 µg/ml, genetic background: wild type
[10] = 256.8 µg/ml, genetic background: ΔmarA
[11] = 256.8 µg/ml, genetic background: Δrob
[12] = 256.8 µg/ml, genetic background: ΔsoxS
[13] = 32.1 µg/ml, genetic background: wild type
[14] = 32.1 µg/ml, genetic background: ΔmarA
[15] = 32.1 µg/ml, genetic background: Δrob
[16] = 32.1 µg/ml, genetic background: ΔsoxS
[17] = 64.2 µg/ml, genetic background: wild type
[18] = 64.2 µg/ml, genetic background: ΔmarA
[19] = 64.2 µg/ml, genetic background: Δrob
[20] = 64.2 µg/ml, genetic background: ΔsoxS

For CN(C)C(=O)C(CCN1CCC(O)(c2ccc(Cl)cc2)CC1)(c1ccccc1)c1ccccc1 [Loperamide], the “promoter activity interaction Z-score” value [1, 5] was -0.593 ± 0.28, the “promoter activity interaction Z-score” value [1, 6] was -0.537 ± 0.65 and the “promoter activity interaction Z-score” value [1, 7] was -1.29 ± 0.17. The “promoter activity interaction Z-score” value [1, 8] was -1.21 ± 0.3, the “promoter activity interaction Z-score” value [1, 9] was 0.202 ± 0.2 and the “promoter activity interaction Z-score” value [1, 10] was 0.819 ± 0.3. For the same compound, the “promoter activity interaction Z-score” value [1, 11] was -0.591 ± 0.47, the “promoter activity interaction Z-score” value [1, 12] was 0.54 ± 0.76 and the “promoter activity interaction Z-score” value [2, 13] was -0.195 ± 0.23. For the same compound, the “promoter activity interaction Z-score” value [2, 14] was -0.672 ± 0.52, the “promoter activity interaction Z-score” value [2, 15] was 0.735 ± 0.061 and the “promoter activity interaction Z-score” value [2, 16] was 0.0686 ± 0.097. For the same compound, the “promoter activity interaction Z-score” value [2, 17] was 0.0117 ± 0.077, the “promoter activity interaction Z-score” value [2, 18] was -0.171 ± 0.68 and the “promoter activity interaction Z-score” value [2, 19] was 0.22 ± 0.015. The “promoter activity interaction Z-score” value [2, 20] was 0.000621 ± 0.037, the “promoter activity interaction Z-score” value [2, 5] was -0.524 ± 0.45 and the “promoter activity interaction Z-score” value [2, 6] was -0.323 ± 0.55. The “promoter activity interaction Z-score” value [2, 7] was -0.996 ± 0.2, the “promoter activity interaction Z-score” value [2, 8] was -0.571 ± 0.73 and the “promoter activity interaction Z-score” value [2, 9] was -1.15 ± 0.5. The “promoter activity interaction Z-score” value [2, 10] was -0.901 ± 1.4, the “promoter activity interaction Z-score” value [2, 11] was -2.1 ± 0.29 and the “promoter activity interaction Z-score” value [2, 12] was -1.78 ± 0.21. For the same compound, the “promoter activity interaction Z-score” value [3, 13] was 0.154 ± 0.15, the “promoter activity interaction Z-score” value [3, 14] was -0.043 ± 0.059 and the “promoter activity interaction Z-score” value [3, 15] was 0.355 ± 0.12. For the same compound, the “promoter activity interaction Z-score” value [3, 16] was 0.325 ± 0.045, the “promoter activity interaction Z-score” value [3, 17] was -0.0625 ± 0.16 and the “promoter activity interaction Z-score” value [3, 18] was -0.0378 ± 0.015. The “promoter activity interaction Z-score” value [3, 19] was 0.149 ± 0.035, the “promoter activity interaction Z-score” value [3, 20] was -0.0736 ± 0.2 and the “promoter activity interaction Z-score” value [3, 5] was 0.0173 ± 0.089. For the same compound, the “promoter activity interaction Z-score” value [3, 6] was 0.196 ± 0.047, the “promoter activity interaction Z-score” value [3, 7] was -0.0928 ± 0.32 and the “promoter activity interaction Z-score” value [3, 8] was -0.2 ± 0.021. The “promoter activity interaction Z-score” value [3, 9] was -0.236 ± 0.14, the “promoter activity interaction Z-score” value [3, 10] was -0.217 ± 0.25 and the “promoter activity interaction Z-score” value [3, 11] was -0.0806 ± 0.13. For the same compound, the “promoter activity interaction Z-score” value [3, 12] was -0.169 ± 0.064, the “promoter activity interaction Z-score” value [4, 13] was -0.194 ± 0.29 and the “promoter activity interaction Z-score” value [4, 14] was -0.0191 ± 0.39. For the same compound, the “promoter activity interaction Z-score” value [4, 15] was -0.0299 ± 0.8, the “promoter activity interaction Z-score” value [4, 16] was -0.292 ± 0.62 and the “promoter activity interaction Z-score” value [4, 17] was 0.0244 ± 0.6. For the same compound, the “promoter activity interaction Z-score” value [4, 18] was 0.821 ± 0.86, the “promoter activity interaction Z-score” value [4, 19] was -0.356 ± 0.33 and the “promoter activity interaction Z-score” value [4, 20] was 0.551 ± 0.73. For the same compound, the “promoter activity interaction Z-score” value [4, 5] was -0.426 ± 0.95, the “promoter activity interaction Z-score” value [4, 6] was -0.198 ± 0.95 and the “promoter activity interaction Z-score” value [4, 7] was -0.855 ± 0.25. The “promoter activity interaction Z-score” value [4, 8] was -0.596 ± 0.53, the “promoter activity interaction Z-score” value [4, 9] was 0.39 ± 0.18 and the “promoter activity interaction Z-score” value [4, 10] was 0.271 ± 1.2. The “promoter activity interaction Z-score” value [4, 11] was 0.764 ± 1 and the “promoter activity interaction Z-score” value [4, 12] was 0.351 ± 0.69.
